From PubChem BioAssay AID1159554 (Broad Institute, 2015)
“And” between values parts separate entries of the source, which are not always exact repeats. Equal entries are not always repeated. The campaign covered roughly 94,000 compounds. About 2,100 (2.2%) were called active. Rule as the data show it: active = activity change below about -80%; inconclusive = no clear call, values can overlap the other calls; inactive = above that. What follows is part of a selection rich in actives, with near analogues and random picks from the rest.

Experiment: Dd2 malaria parasite growth inhibition – SYBR Green fluorescence, single dose replicates, primary screen (AID 1159554)
Conditions: P. falciparum Dd2 growth, 72 h, at 10 µM, stronger effect = lower value

SMILES | activity change
N#Cc1cccc(-c2ccc(C3[C@H]4CNC[C@@H]3N4S(=O)(=O)c3ccc(-c4ccccc4)cc3)cc2)c1 (stereo partly specified) | 14.1% (inactive) and -40.8% (inactive)
CN1C(=O)c2cc(NC(=O)c3cccc(F)c3)ccc2OC[C@H]2O[C@@H](CC(=O)NCc3ccccc3Cl)CC[C@@H]21 | -47.4% (inactive)
CCCNC(=O)N1CCC2(CC1)CN(Cc1ccccc1)[C@H](CO)c1[nH]c3cc(OC)ccc3c12 | -59.4% (inactive)
Cn1cnc(S(=O)(=O)N2C[C@@H](O)COC[C@@H]3O[C@H](CC(=O)NC4CCC4)CC[C@H]32)c1 | 8.29% (inactive)
COc1ccccc1NC(=O)N[C@H]1CC[C@H](CCNC(=O)Cc2ccccn2)O[C@@H]1CO | -4.42% (inactive)
C[C@@H]1CCCCO[C@H](CN(C)S(=O)(=O)c2cccs2)[C@@H](C)CN([C@@H](C)CO)C(=O)c2cc(NC(=O)NC3CCCCC3)ccc2O1 | -76% (inactive)
O=C(Nc1ccc(F)cc1)N1CCCCN2[C@H](CO)[C@H](c3ccc(C#Cc4ccccc4)cc3)[C@H]2C1 | -83.4% (active)
C[C@H](O)C#Cc1ccc2c(c1)O[C@@H](CN(C)C(=O)C1CC1)[C@H](C)CN([C@H](C)CO)S2(=O)=O | 2.01% (inactive)
CCCC(=O)N1CC2(CN(C(=O)NC(C)C)C2)c2c([nH]c3cc(OC)ccc23)[C@@H]1CO | 16.5% (inactive)
COc1cccc(NC(=O)C[C@@H]2CC[C@@H]3[C@H](COc4ccc(NC(=O)C5CCOCC5)cc4C(=O)N3C)O2)c1 | 11.1% (inactive)
Cc1noc(C)c1NC(=O)N(C)C[C@@H]1Oc2c(NC(=O)CCCCCC(=O)Nc3ccccc3N)cccc2C(=O)N([C@H](C)CO)C[C@@H]1C | 20.3% (inactive)
CCC(=O)N1CCC2(CC1)CN(Cc1cccc(Cl)c1)[C@@H](CO)c1c2c2ccc(OC)cc2n1C | -75.9% (inactive)
Cc1ccc(S(=O)(=O)Nc2ccc3c(c2)C(=O)N([C@H](C)CO)C[C@H](C)[C@@H](CN(C)S(=O)(=O)c2cn(C)cn2)OCCCC[C@H](C)O3)cc1 | -12.5% (inactive)
C[C@H]1CCCCO[C@@H](CN(C)C(=O)Nc2ccccc2)[C@@H](C)CN([C@@H](C)CO)C(=O)c2cc(NC(=O)Nc3ccc(F)cc3)ccc2O1 | -17.9% (inactive)
COc1ccc2c3c(n(C)c2c1)[C@@H](CO)N(C(C)=O)CC31CCN(Cc2nccs2)CC1 | -11.3% (inactive)
Cc1noc(C)c1S(=O)(=O)Nc1ccc2c(c1)C(=O)N([C@@H](C)CO)C[C@@H](C)[C@H](CN(C)C(=O)Nc1cccc3ccccc13)OCCCC[C@H](C)O2 | -39% (inactive)
COc1ccc2c3c(n(C)c2c1)[C@@H](CO)N(C(=O)Nc1cccc(F)c1)CC31CCN(Cc2nccs2)CC1 | -73.5% (inactive)
COCC(=O)N1[C@H](CO)[C@@H](c2ccccc2)C12CN(Cc1cc(F)ccc1F)C2 | -89% (active)
COc1ccc(S(=O)(=O)N(C)C[C@H]2OCCCC[C@H](C)Oc3ccc(NC(=O)CCC(F)(F)F)cc3C(=O)N([C@@H](C)CO)C[C@@H]2C)cc1 | -55.8% (inactive)
C[C@H]1CCCCO[C@@H](CN(C)C(=O)c2ccccc2)[C@@H](C)CN([C@@H](C)CO)C(=O)c2cc(NS(=O)(=O)c3cccs3)ccc2O1 | -57.2% (inactive)
C[C@H](CO)N1C[C@H](C)[C@H](CN(C)C(=O)C2CCCCC2)Oc2ncc(C#CC3CC3)cc2C1=O | -16.5% (inactive)
C[C@@H]1CN([C@H](C)CO)C(=O)c2cc(NC(=O)Nc3ccccc3)ccc2O[C@@H](C)CCCCO[C@H]1CN(C)Cc1ccc(C(F)(F)F)cc1 | -85.7% (active)
C/C=C/c1ccccc1[C@H]1[C@@H](C#N)N(C(C)=O)[C@@H]1CO | 7.51% (inactive)
O=C(C[C@@H]1CC[C@@H]2[C@H](COC[C@H](O)CN2C(=O)c2ccncc2)O1)NCc1cc(F)cc(F)c1 | 1.9% (inactive)
C[C@@H]1CN([C@@H](C)CO)C(=O)c2cc(NC(=O)Nc3ccc(C(F)(F)F)cc3)ccc2O[C@@H](C)CCCCO[C@@H]1CN(C)C(=O)Nc1cccc2ccccc12 | -85.5% (active)
Cc1noc(C)c1S(=O)(=O)Nc1ccc2c(c1)C(=O)N([C@@H](C)CO)C[C@@H](C)[C@@H](CN(C)S(=O)(=O)c1ccccc1)OCCCC[C@H](C)O2 | -22.9% (inactive)

SMILES | activity change
C[C@@H]1CN([C@H](C)CO)C(=O)Cc2cc(NC(=O)Nc3ccc4c(c3)OCO4)ccc2O[C@@H]1CN(C)Cc1ccc(C(=O)Nc2ccccc2N)cc1 | -76.5% (inactive)
O=C1CN(Cc2ccccc2)C[C@H]2[C@H](c3ccc(-c4ccccc4)cc3)[C@@H](CO)N12 | -11% (inactive)
COc1ccc(NC(=O)Nc2ccc3c(c2)C(=O)N([C@@H](C)CO)C[C@H](C)[C@H](CN(C)S(=O)(=O)c2ccccc2)OCCCC[C@@H](C)O3)cc1 | -87.4% (active)
C[C@H](CO)N1C[C@H](C)[C@H](CN(C)C(=O)C2CC2)Oc2ncc(C#Cc3ccccc3)cc2C1=O | -17.2% (inactive)
Cc1ccc(S(=O)(=O)Nc2ccc3c(c2)C(=O)N([C@H](C)CO)C[C@H](C)[C@H](CN(C)Cc2ccc(C(=O)Nc4ccccc4N)cc2)OCCCC[C@@H](C)O3)cc1 | -83.6% (active)
COc1ccc2c3c([nH]c2c1)[C@H](CO)N(Cc1cccc(F)c1)CC31CCN(Cc2ccccn2)CC1 | -92.5% (active)
CC(C)CC#Cc1ccc2c(c1)O[C@@H](CN(C)C(=O)c1ccccc1F)[C@H](C)CN([C@H](C)CO)S2(=O)=O | -71.3% (inactive)
CCC(=O)Nc1ccc2c(c1)OC[C@H](C)N(C(=O)Cc1cccnc1)C[C@@H](C)[C@@H](OC)CN(C)C2=O | 8.05% (inactive)
COc1ccc2c3c([nH]c2c1)[C@H](CO)N(C(=O)c1ccccc1)CC31CCN(S(=O)(=O)c2cccs2)CC1 | 23.2% (inactive)
COCC(=O)Nc1ccc2c(c1)OC[C@H](C)N(Cc1ccccc1)C[C@H](C)[C@@H](OC)CN(C)C2=O | -12.2% (inactive)
O=C(C1CCCCC1)N1[C@H](CO)[C@@H](c2ccccc2)C12CN(Cc1cccc(Cl)c1)C2 | -90.7% (active)
C[C@@H]1CCCCO[C@H](CN(C)Cc2ccc(Cl)c(Cl)c2)[C@@H](C)CN([C@@H](C)CO)C(=O)c2cc(NC(=O)Nc3ccccc3)ccc2O1 | -83% (active)
COc1ccc(NC(=O)N(C)C[C@H]2OCCCC[C@H](C)Oc3ccc(NC(=O)Nc4ccc(C(F)(F)F)cc4)cc3C(=O)N([C@@H](C)CO)C[C@@H]2C)cc1 | -39.3% (inactive)
COCC(=O)Nc1ccc2c(c1)OC[C@H](C)N(C)C[C@H](C)[C@@H](OC)CN(C)C2=O | 26.8% (inactive)
COc1ccc2c3c(n(C)c2c1)[C@@H](CO)NCC31CN(S(=O)(=O)c2cccc(C)c2)C1 | -18.8% (inactive)
COc1ccc(NC(=O)Nc2ccc3c(c2)C(=O)N([C@H](C)CO)C[C@H](C)[C@@H](CN(C)C(=O)Nc2ccc(OC)cc2)OCCCC[C@H](C)O3)cc1 | -22.2% (inactive)
C[C@H]1CN([C@@H](C)CO)C(=O)c2ccccc2-c2ccccc2CO[C@H]1CN(C)Cc1ccc(-c2ccccc2)cc1 | -88.6% (active)
O=C(C[C@H]1C[C@@H]2c3cc(NC(=O)C4CCC4)ccc3O[C@@H]2[C@H](CO)O1)NC1CCCCC1 | 12% (inactive)
O=C(C[C@@H]1CC[C@@H]2[C@H](COC[C@H](O)CN2S(=O)(=O)c2ccccc2F)O1)NCc1ccccc1F | 0.606% (inactive)
COc1ccccc1C#Cc1ccc([C@@H]2[C@H](CO)N3CCCCN(C(=O)C4CCCC4)C[C@@H]23)cc1 | -47.8% (inactive)
O=C(NC[C@@H]1[C@H](c2ccccc2)[C@H](CO)N1CC1CCCC1)c1cccnc1 | -5.05% (inactive)
CCC(=O)N1CC2(C1)CN(Cc1nccs1)[C@@H](CO)c1c2c2ccc(OC)cc2n1C | 3.74% (inactive)
CN1C(=O)c2cc(NC(=O)C3CCCC3)ccc2OC[C@H]2O[C@@H](CC(=O)NCCc3ccncc3)CC[C@H]21 | 22.6% (inactive)
CCC(=O)N1C[C@@H](C)[C@H](OC)CN(C)C(=O)c2ccc(NC(=O)C3CCOCC3)cc2OC[C@@H]1C | -9.88% (inactive)
CN(C)CC#Cc1ccc([C@@H]2[C@H](CO)N3CCCCN(C(=O)NC4CCCC4)C[C@@H]23)cc1 | 2.92% (inactive)
